According to PubChem BioAssay AID1159580 (chemical genetic matrix, 2015):
Out of some 5,500 compounds screened, about 2,000 (36%) were called active. Another 18% or so got no clear call; they are omitted. Rule as the data show it: active = normalized growth mostly below about 0.91 (no sharp cut-off); inconclusive = no clear call, values can overlap the other calls; inactive = mostly above about 0.92. Some of the results follow.

Test: chemical genetic growth profiling, strain panel (AID 1159580);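 also: tested at 20 µM; growth read once vehicle control cultures reached saturation at 30 °C; 1 = growth at the plate median or of vehicle wells; lower values mean less growth of the strain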
Conditions: growth OD

Measured: normalized growth

NCC1CCC(C(=O)O)CC1 (stereo not drawn)
inactive: S. cerevisiae deletion strains, locus YKL009W, strain mrt4, active compounds read low 0.97 | S. cerevisiae deletion strains, locus YKL068W, active compounds read low 0.984 | S. cerevisiae deletion strains, locus YKL085W, strain MDH1 (second series), active compounds read low 0.985 | S. cerevisiae deletion strains, locus YKL085W, strain MDH1, active compounds read low 0.985 | S. cerevisiae deletion strains, locus YKL160W, strain elf1, active compounds read low 0.997 | S. cerevisiae deletion strains, locus YKL190W, strain CNB1, active compounds read low 0.995 | S. cerevisiae deletion strains, locus YKR001C, strain vps1, active compounds read low 1.01 | S. cerevisiae deletion strains, locus YKR026C, strain gcn3, active compounds read low 0.993 | S. cerevisiae deletion strains, locus YKR091W, strain srl3, active compounds read low 0.997 | S. cerevisiae deletion strains, locus YLL001W, strain dnm1, active compounds read low 0.998 | S. cerevisiae deletion strains, locus YLL026W, active compounds read low 0.996 | S. cerevisiae deletion strains, locus YLL041C, strain sdh2, active compounds read low 0.996 | S. cerevisiae deletion strains, locus YLR027C, strain aat2, active compounds read low 0.989 | S. cerevisiae deletion strains, locus YLR039C, strain RIC1, active compounds read low 0.975 | S. cerevisiae deletion strains, locus YLR058C, strain SHM2, active compounds read low 1 | S. cerevisiae deletion strains, locus YLR102C, strain apc9, active compounds read low 0.989 | S. cerevisiae deletion strains, locus YLR113W, strain HOG1, active compounds read low 1 | S. cerevisiae deletion strains, locus YLR221C, strain rsa3, active compounds read low 0.984 | S. cerevisiae deletion strains, locus YLR258W, strain gsy2, active compounds read low 0.999 | S. cerevisiae deletion strains, locus YLR262C, strain YPT6 (second series), active compounds read low 0.984 | S. cerevisiae deletion strains, locus YLR262C, strain YPT6, active compounds read low 0.953 | S. cerevisiae deletion strains, locus YLR268W, strain sec22, active compounds read low 0.991 | S. cerevisiae deletion strains, locus YLR320W, strain mms22, active compounds read low 0.992 | S. cerevisiae deletion strains, locus YLR330W, strain CHS5, active compounds read low 0.991 | S. cerevisiae deletion strains, locus YLR342W, strain FKS1 (second series), active compounds read low 0.986 | S. cerevisiae deletion strains, locus YLR342W, strain FKS1, active compounds read low 0.998 | S. cerevisiae deletion strains, locus YLR357W, strain rsc2, active compounds read low 0.996 | S. cerevisiae deletion strains, locus YLR370C, strain arc18, active compounds read low 0.996 | S. cerevisiae deletion strains, locus YLR371W, strain rom2, active compounds read low 1 | S. cerevisiae deletion strains, locus YLR384C, strain iki3, active compounds read low 0.999 | S. cerevisiae deletion strains, locus YLR418C, strain cdc73, active compounds read low 0.97 | S. cerevisiae deletion strains, locus YML016C, strain PPZ1, active compounds read low 0.999 | S. cerevisiae deletion strains, locus YML032C, strain rad52, active compounds read low 1.01 | S. cerevisiae deletion strains, locus YML120C, strain ndi1, active compounds read low 0.974 | S. cerevisiae deletion strains, locus YML124C, strain tub3, active compounds read low 0.998 | S. cerevisiae deletion strains, locus YMR058W, strain fet3, active compounds read low 0.988 | S. cerevisiae deletion strains, locus YMR078C, strain ctf18, active compounds read low 0.98 | S. cerevisiae deletion strains, locus YMR125W, strain sto1, active compounds read low 0.999 | S. cerevisiae deletion strains, locus YMR129W, active compounds read low 0.999 | S. cerevisiae deletion strains, locus YMR205C, strain PFK2, active compounds read low 0.989 | S. cerevisiae deletion strains, locus YMR223W, strain ubp8, active compounds read low 0.987 | S. cerevisiae deletion strains, locus YMR231W, strain pep5, active compounds read low 0.999 | S. cerevisiae deletion strains, locus YMR307W, strain GAS1, active compounds read low 1.01 | S. cerevisiae deletion strains, locus YNL067W, strain RPL9B, active compounds read low 1.03 | S. cerevisiae deletion strains, locus YNL071W, strain lat1, active compounds read low 0.989 | S. cerevisiae deletion strains, locus YNL153C, strain GIM3, active compounds read low 1.06 | S. cerevisiae deletion strains, locus YNL183C, strain NPR1, active compounds read low 0.946 | S. cerevisiae deletion strains, locus YNL209W, strain ssb2, active compounds read low 1.02 | S. cerevisiae deletion strains, locus YNL233W, strain BNI4, active compounds read low 1.03 | S. cerevisiae deletion strains, locus YNL248C, strain rpa49, active compounds read low 0.988 | S. cerevisiae deletion strains, locus YNL250W, strain rad50, active compounds read low 0.979 | S. cerevisiae deletion strains, locus YNL271C, strain bni1, active compounds read low 0.978 | S. cerevisiae deletion strains, locus YNL298W, strain CLA4, active compounds read low 0.987 | S. cerevisiae deletion strains, locus YNL307C, strain MCK1, active compounds read low 0.999 | S. cerevisiae deletion strains, locus YNL322C, strain KRE1 (second series), active compounds read low 0.992 | S. cerevisiae deletion strains, locus YNL322C, strain KRE1, active compounds read low 0.991 | S. cerevisiae deletion strains, locus YNR049C, strain mso1, active compounds read low 0.991 | S. cerevisiae deletion strains, locus YNR052C, strain pop2, active compounds read low 0.985 | S. cerevisiae deletion strains, locus YOL006C, strain TOP1, active compounds read low 1.1 | S. cerevisiae deletion strains, locus YOL012C, strain htz1 0.934 | S. cerevisiae deletion strains, locus YOL147C, strain pex11, active compounds read low 0.99 | S. cerevisiae deletion strains, locus YOR001W, strain rrp6, active compounds read low 0.998 | S. cerevisiae deletion strains, locus YOR061W, strain CKA2, active compounds read low 1 | S. cerevisiae deletion strains, locus YOR069W, strain VPS5, active compounds read low 0.986 | S. cerevisiae deletion strains, locus YOR070C, strain gyp1, active compounds read low 0.993 | S. cerevisiae deletion strains, locus YOR080W, strain dia2, active compounds read low 0.987 | S. cerevisiae deletion strains, locus YOR083W, strain WHI5, active compounds read low 1 | S. cerevisiae deletion strains, locus YOR106W, strain vam3, active compounds read low 1.01 | S. cerevisiae deletion strains, locus YOR136W, strain idh2, active compounds read low 0.991 | S. cerevisiae deletion strains, locus YOR144C, strain elg1, active compounds read low 1 | S. cerevisiae deletion strains, locus YOR184W, strain ser1, active compounds read low 0.981 | S. cerevisiae deletion strains, locus YOR231W, strain MKK1, active compounds read low 1.05 | S. cerevisiae deletion strains, locus YOR265W, strain rbl2, active compounds read low 0.994 | S. cerevisiae deletion strains, locus YOR270C, strain vph1, active compounds read low 0.987 | S. cerevisiae deletion strains, locus YOR290C, strain snf2, active compounds read low 1.01 | S. cerevisiae deletion strains, locus YOR316C, strain cot1, active compounds read low 0.992 | S. cerevisiae deletion strains, locus YPL051W, strain arl3, active compounds read low 0.993 | S. cerevisiae deletion strains, locus YPL078C, strain atp4, active compounds read low 0.993 | S. cerevisiae deletion strains, locus YPL106C, strain sse1, active compounds read low 0.967 | S. cerevisiae deletion strains, locus YPL240C, strain hsp82, active compounds read low 0.989 | S. cerevisiae deletion strains, locus YPL241C, strain CIN2, active compounds read low 0.996 | S. cerevisiae deletion strains, locus YPL256C, strain CLN2, active compounds read low 1.02 | S. cerevisiae deletion strains, locus YPR119W, strain clb2, active compounds read low 0.994 | S. cerevisiae deletion strains, locus YPR141C, strain kar3, active compounds read low 0.998 | S. cerevisiae deletion strains, locus YPR163C, strain tif3, active compounds read low 0.992 | S. cerevisiae deletion strains, locus YPR167C, strain met16, active compounds read low 0.989 | S. cerevisiae deletion strains, strain wtn01, active compounds read low 0.979 | S. cerevisiae strains, strain wild type, active compounds read low 0.995
